Screening results (PubChem BioAssay)
A selection: hits, their analogues and other compounds. The true share with any hit is near 21%.
ELG1 repair inh: qHTS screen for small molecules that inhibit ELG1-dependent DNA repair in human embryonic kidney (HEK293T) cells expressing luciferase-tagged ELG1. HEK293T ELG1-luciferase reporter, luminescence, 16 h; DNA damage induced by 5-fluorouridine. Potency, µM (titrated, usually from 46.1 µM), inactives show at the top dose activity change, negative = inhibition, most hits filed as inhibitors. 2.3% of 330,000 active. AID 504467, 2011; also: potency is read from the fitted curve at half-maximal effect; nearly all actives have a fitted effect of over 55% in size
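Step one: seed 2,000 cells per well. Step two: pin-transfer compound or DMSO alongside 5-fluorouridine. Step three: incubate 16 hr, 37 °C, 5% CO2. Step four: add ONE-Glo, wait 30 min, read luminescence.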
TDP1 cell CPT: qHTS for Inhibitors of human tyrosyl-DNA phosphodiesterase 1 (TDP1): qHTS in cells in presence of CPT | chicken DT40 Tdp1-/-;hTDP1 cells + 20 nM CPT, ATP luminescence, 48 h | Potency, µM (highest dose often 46.2 µM), without a hit: at the top dose activity change, negative = growth inhibition, most hits filed as inhibitors | 12% of 420,000 active; also: potency is read from the fitted curve at half-maximal effect; nearly all actives have a fitted effect of over 55% in size
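Chicken DT40 Tdp1-/- cells complemented with human TDP1, 400 cells/well, exposed to compounds plus 20 nM camptothecin for at least 48 h at 37 C; viability read as ATP content by CellTiter-Glo luminescence.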
RORg inh: qHTS for inhibitors of ROR gamma transcriptional activity; Drosophila S2 Gal4-RORgamma UAS-luciferase reporter, 20 h; Potency, µM (top dose mostly 53.6 µM), inactives show top-dose activity change, negative = inhibition, usual class: inhibitors; AID 2551, 2010; 5.4% of 310,000 active; also: potency is read from the fitted curve at half-maximal effect; nearly all actives have a fitted effect of over 60% in size
Target sequence (P51450 whole entry, looked up, the tested form may be a part): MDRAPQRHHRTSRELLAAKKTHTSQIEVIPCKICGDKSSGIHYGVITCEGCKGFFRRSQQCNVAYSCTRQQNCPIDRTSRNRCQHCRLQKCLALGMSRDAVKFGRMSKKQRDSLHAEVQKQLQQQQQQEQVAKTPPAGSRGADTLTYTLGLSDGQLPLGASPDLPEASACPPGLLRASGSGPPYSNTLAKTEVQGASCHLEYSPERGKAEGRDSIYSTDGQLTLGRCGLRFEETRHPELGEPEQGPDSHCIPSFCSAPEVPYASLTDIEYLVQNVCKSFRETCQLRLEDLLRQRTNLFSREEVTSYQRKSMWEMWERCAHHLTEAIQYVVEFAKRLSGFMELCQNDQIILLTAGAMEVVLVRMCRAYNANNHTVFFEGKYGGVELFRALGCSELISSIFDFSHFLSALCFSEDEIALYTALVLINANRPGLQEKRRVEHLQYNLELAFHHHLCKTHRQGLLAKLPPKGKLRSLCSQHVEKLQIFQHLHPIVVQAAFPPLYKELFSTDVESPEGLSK
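Drosophila S2 cells stably expressing Gal4-DBD/mouse RORγ fusion under metallothionein promoter plus UAS-luciferase; compound 1 h, then 700 uM CuSO4 induction for 20 h at ambient temperature; inhibition read as reduced luminescence.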
DT40 TDP1 no CPT: qHTS for Inhibitors of human tyrosyl-DNA phosphodiesterase 1 (TDP1): qHTS in cells in absence of CPT | DT40 Tdp1-/- hTDP1 cells, no CPT, ATP luminescence, 48 h | Potency, µM (titrated, usually from 46.2 µM), without a hit: at the top dose activity change, negative = growth inhibition, hits mostly inhibitors | 15% of 420,000 active; also: potency is read from the fitted curve at half-maximal effect; nearly all actives have a fitted effect of over 55% in size
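Compound effects on proliferation are scored in DT40 Tdp1-/-;hTDP1 cells in the absence of CPT. ATP levels (CellTiter-Glo luminescence) are recorded after a ≥48 hr, 37 °C incubation.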
Gal4-VP16 FLuc: VP16 counterscreen qHTS for inhibitors of ROR gamma transcriptional activity | Drosophila S2 Gal4-VP16 UAS-luciferase, luminescence, 20 h | Potency, µM (titrated, usually from 53.6 µM), for inactives: at the top dose activity, negative = inhibition, hits mostly inhibitors | 3.5% of 310,000 active | AID 2546, 2010;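 also: Gal4-VP16 expression switched on by copper sulfate through the metallothionein promoter; potency is read from the fitted curve at half-maximal effect; nearly all actives have a fitted effect of over 50% in size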
IL-1B inflam inh: qHTS for Inhibitors of Inflammasome Signaling: IL-1-beta AlphaLISA Primary Screen | activity change, % at 57.5 µM | 4.7% of 360,000 active | THP-1 LPS/ATP IL-1B secretion, AlphaLISA, 16 h; active compounds read low; in the data active = activity change below about -50%; inconclusive = mostly about -30% to -49%
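Secreted IL-1B measured by AlphaLISA bead assay after 16 h compound exposure of THP-1 cells; compounds (final up to 57.5 uM) added 1 h before LPS (250 ng/mL) and ATP (1.25 mM) stimulation; lower signal means less secretion.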
Active calls of the source: *; ? = inconclusive; · = no result given; [ ] = dose if it differs, or a comment. Unless noted, calls follow the shape of the dose curve; as a rule, active = well fitted curve in the direction sought with a large enough effect; inconclusive = small, poorly fitted or top-dose-only effect, or another doubt; inactive = no such curve, though single readings can be large; an effect the other way counts as inactive or inconclusive. % is scaled to controls: 0 for no effect and ±100 for the full control effect.

SMILES | ELG1 repair inh | TDP1 cell CPT | RORg inh | DT40 TDP1 no CPT | Gal4-VP16 FLuc | IL-1B inflam inh
COc1cccc(CN2CCC(CO)(CC3CCCCO3)CC2)c1 (configuration not stated) | 4.6% | 2.3% | 10.4% | -8.3% | 2.4% | 5.4
COc1ccc(CCNc2ccncn2)cc1OC | -18.3% | -25.1% | 5.2% | -25.7% | -21.8% | 21.7
Cc1ccc(C2=Nc3ccccc3N=C(c3ccc([N+](=O)[O-])cc3)C2)c(O)c1 | 15.6% | -18.0% | 27.7% | ? | ? | 10.8
O=C(NC(=S)Nc1ccc(S(=O)(=O)N2CCCCCC2)cc1)c1cccs1 | 12.7% | ? | 2.82µM* | 20.6µM* | 6.31µM* | 20.3
CC1(c2nnnn2Cc2ccccc2)CCC(=O)N1Cc1ccc(F)cc1 (configuration not stated) | · | -11.8% | · | -13.9% | · | 32.9
CCCCC[C@H](O)/C=C/[C@H]1C(=O)C[C@H](O)[C@@H]1C/C=C\CCCC(=O)O | · | · | -34.3% | · | 0.3% | ·
CCSc1nnc(NC(=O)c2cc(=O)c3cc(C)ccc3o2)s1 | · | -2.8% | · | -1.9% | · | ·
CCn1c(=O)cc(SCC(=O)N2CCOCC2)c2ccccc21 | ? | -15.9% | -37.2% | -20.1% | 5.6% | -5.6
Cc1cccc(C)c1-n1ncc(C(=O)N2CCN(c3ccccn3)CC2)c1C1CCN(C(=O)OC(C)(C)C)CC1 | · | ? | · | 18.4µM* | · | ·
Cc1cccc(-n2c(-c3ccoc3C)n[nH]c2=S)c1 | 10.4% | -2.5% | 8.91µM* | ? | ? | 17.5
COc1cc2ccccc2cc1C(=O)Nc1ccccc1N1CCN(S(C)(=O)=O)CC1 | · | 20.6µM* | 9.0% | 20.6µM* | -3.0% | -15.0
COc1ccc(C)c2sc(N(CCCN(C)C)C(=O)c3ccc4c(c3)OCCO4)nc12 | 21.7% | ? | · | ? | · | ?
Cn1cccc1C1C=C(c2ccc(C(C)(C)C)cc2)Nc2ncnn21 (configuration not stated) | · | ? | · | 23.1µM* | · | -15.8
Cc1nn2c(=O)cc(COC(=O)c3ccccc3NC(=O)C3CCCCC3)nc2s1 | · | 7.1% | · | 1.2% | · | ·
Nc1c(C(=O)Nc2ccccc2)c2nc3ccccc3nc2n1CCCN1CCOCC1 | -29.4% | ? | 11.2µM* | ? | ? | -77.9*
CCOC(=O)c1csc(N/N=C2\CCCc3ccccc32)n1 | -1.8% | ? | ? | 16.4µM* | -26.6% | 14.6
COc1ccc(-n2nc(C(=O)NCC(=O)N(C)Cc3ccccc3)c3ccccc3c2=O)c(OC)c1 | -8.8% | -5.8% | 2.2% | ? | -6.4% | 32.3
CCCNC(=O)c1cc2c(C(F)(F)F)nn(C)c2s1 | 8.4% | -3.2% | 36.2% | 1.4% | -11.8% | -13.2
CCOC(=O)[C@@H]1[C@H]2COc3cc(OC)ccc3[C@H]2N2C(=O)N(c3ccc(C)cc3)C(=O)[C@]12C | -7.6% | -33.1% | · | -52.2% | · | -7.0
COc1ccc(NC(=O)C(c2ccncc2)n2c(=O)c(-c3ccccc3)nc3ccccc32)cc1 (configuration not stated) | · | ? | · | ? | · | -56.1*
O=C(CCCCn1c(=O)c2ccccc2n(Cc2cccc(F)c2)c1=O)NCc1ccc2c(c1)OCO2 | · | ? | · | 23.1µM* | · | ·
Cc1ccc(O)c(NC(=O)c2cc3nc4c(c(C(F)(F)F)n3n2)CCc2ccccc2-4)c1 | ? | ? | -12.5% | 23.1µM* | -0.8% | -50.7*
COc1ccc(CNC(=O)C2=C(C)C(=O)OC23CCCCC3)cc1 | · | -2.4% | · | -12.9% | · | ·
COc1cccc(C(c2cccc(OC)c2)c2ccccc2C(=O)O)c1 | · | 15.7% | · | -20.2% | · | 12.4
O=C(CC(Nc1ccc(Cl)cc1Cl)C(=O)O)c1ccccc1 (configuration not stated) | ? | ? | 12.6µM* | ? | ? | 19.5
SMILES | ELG1 repair inh | TDP1 cell CPT | RORg inh | DT40 TDP1 no CPT | Gal4-VP16 FLuc | IL-1B inflam inh
Oc1c(C=C2N=c3ccccc3=N2)sc(=S)n1-c1ccc(F)cc1 | 0.1% | ? | ? | ? | 12.6µM* | -3.4
CN(C)c1ncc2nc(-c3cccs3)c(=O)n(C[C@H]3CCCO3)c2n1 | · | -3.9% | 11.8% | 11.9% | 0.9% | ·
CC(C)(C)C(=O)Nc1ccccc1N1CCN(c2ccc(F)cc2)CC1 | -13.2% | -22.2% | 11.7% | ? | 6.0% | 5.1
CC1CCN(C(=O)c2[nH]cnc2C(=O)Nc2ccccc2F)CC1 | · | -10.2% | · | -12.6% | · | ?
CC(CCc1ccccc1)NC(=O)C1CCN(S(=O)(=O)c2cnc[nH]2)CC1 (configuration not stated) | -4.3% | -1.1% | -29.3%[0.365 µM] | -5.7% | · | -55.2*
CC1CCCN(C(=O)c2cccc(S(=O)(=O)N3CCCc4ccccc43)c2)C1 (configuration not stated) | -12.5% | 10.3µM* | · | 10.3µM* | · | -14.6
COc1ccc(N2CCCn3c2nc2c3c(=O)n(Cc3ccc(F)cc3)c(=O)n2C)c(OC)c1 | 1.3% | ? | 29.7% | ? | 2.5% | 18.9
CCn1c(=O)cc(SCC(=O)N2CCN(c3ccccc3OC)CC2)c2ccccc21 | -25.5% | 18.4µM* | 36.2% | ? | 0.8% | -16.1
Cc1ccc(S(=O)(=O)N2CCN(C(=O)c3ccccc3)CC2)cc1 | -0.4% | -26.3% | -0.3% | -0.9% | -12.8% | ?
COc1ccc(N2CCN(Cc3nc4c(c(=O)n(C)c(=O)n4C)n3Cc3ccccc3C)CC2)cc1 | · | 18.4µM* | · | 16.4µM* | · | 10.4
CC(C)Nc1nc(Nc2ccc(Cl)cc2F)c2sccc2n1 | · | 20.6µM* | · | 20.6µM* | · | -1.4
CCc1ccc(CNC(=O)c2cc3n(n2)CCCN(Cc2ccccc2)C3=O)cc1 | · | 16.4µM* | · | ? | · | ·
CN(C)c1cc(N/N=C/c2ccccc2C(F)(F)F)nc(N(C)C)n1 | 16.4µM* | -24.7% | -0.4% | ? | 1.6% | -5.2
Cc1cc(C)nc(NC(=O)c2ccc([N+](=O)[O-])o2)n1 | -9.2% | ? | -33.6% | 13µM* | -13.1% | 0.0
